Experimental findings from PubChem BioAssay are described below.

Assay [1] in a line: Her2 expression decrease, cell viability multiplex – SKBR3 breast tumor cells, AlphaScreen, ATP viability, primary screen (AID 461;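 active = Her2 level under about 52% in both replicate screens, with viability over 70% of control, limit read from the data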;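 as to Her2 level: lower value means less Her2 protein in the cells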;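 as to viability: percent of carrier control wells set as 100% viability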). The conditions noted are these: SKBR3 Her2 protein level, 18-24 h, measured here: SKBR3 viability, ATP luminescence, at 10 µM. (Alpha assays give light when donor and acceptor beads are brought close together.)
The target of assay [2] is Receptor tyrosine-protein kinase erbB-2 (Homo sapiens) (UniProt P04626). The description is as above. The conditions noted are these: 18-24 h, at 10 µM, stronger effect = lower value.
Assay [3] in a line: reduced viability of SK-BR-3 breast cancer cells – cell-based, 24 h, human, pilot screen (AID 572;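 active = viability at or below 10% of carrier control in both of two separate runs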;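 also: compound exposure lasted between 18 and 24 h rather than exactly 24 h; 100% = carrier-treated control wells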). The conditions noted are these: SK-BR-3 viability, CellTiter-Glo luminescence, at 10 µM, stronger effect = lower value.
The nature of assay [4]: HUVEC growth inhibition – cell-based, human, primary screen (AID 575;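 active = viability at or below 30% in both replicate assays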;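 also: 100% = median of untreated cell wells with 0.1% DMSO on each plate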). Particulars: HUVEC proliferation, CellTiter-Glo luminescence, 72 h; at 10 µM; stronger effect = lower value. Background: In ATP-based viability assays light output follows the ATP content of the culture.
Assay [5] is described as follows: H69AR cell proliferation blockers – human, duplicate replicates, primary screen (AID 580;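 active = viability at or under a set limit in both replicates, limit being median viability minus 3 SD, cut at about 48% in these data, passing the limit was not always enough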;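 also: 100% = mean luminescence of untreated wells and 0% = no signal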). The conditions noted are these: H69AR lung tumor cells viability, ATP luminescence, 72 h; at 10 µM; stronger effect = lower value.
Assay [6] can be described thus: MRP1 drug-resistance reversers in H69AR cells – cell-based, doxorubicin co-treatment, pilot screen (AID 601;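 active = viability loss from added drug above about 55%, and viability with drug at most 40%, in both replicates, limit read from the data, passing the limit was not always enough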). The conditions noted are these: CellTiter-Glo, 72 h, at 10 µM; for differential viability (reversal): stronger effect = higher value.
The nature of assay [7]: yeast transport mutant growth inhibition pilot in 384-well plates, post-Golgi transport modulator project (AID 636; in the data active = inhibition above about 31%). The conditions noted are these: absorbance 615 nm, about 18 h, stronger effect = higher value.
Assay [8] in a line: growth suppression of yeast trafficking mutant, preliminary HTS, modulators of trafficking downstream of Golgi apparatus project, 1536-format plate, OD 615 nm (AID 637; in the data active = inhibition above about 30%). The conditions noted are these: yeast transport mutant growth, absorbance 615 nm, 18 h; stronger effect = higher value.
Assay [9] is described as follows: S. cerevisiae growth inhibition in permissive medium (OD615), pilot counter-assay for S. cerevisiae lifespan shortening project, permissive growth control (AID 705;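 active = growth inhibition above 25% in both replicates, a cutoff set 3 SD above the mean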). The conditions noted are these: OD615, 24 h, at 10 µM, stronger effect = higher value.
A short description of assay [10]: S. cerevisiae growth inhibition in restrictive medium, OD615, pilot screen, restrictive growth control, yeast lifespan reduction project (AID 706;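 active = growth inhibition above a set limit, 3 SD over mean compound inhibition, in both replicates, cut at about 43% in these data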;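 also: modified DeaD lifespan yeast strain shifted to restrictive glucose medium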). The conditions noted are these: OD615, 48 h, at 10 µM, stronger effect = higher value.
Assay [11] is described as follows: doxorubicin toxicity protection in MRP-1 cells – H69AR cells, CellTiter-Glo, duplicate, MRP-1 activator project, pilot screen (AID 807;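 active = viability increase at or above a cutoff of the median across tested compounds plus 3 SD, cut at about 8.5% in these data, passing the limit was not always enough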;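 also: compound pretreatment 18-22 h then 72 h combined with doxorubicin; 0% = doxorubicin alone and 100% = vehicle without doxorubicin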). Particulars: H69AR viability with doxorubicin, CellTiter-Glo luminescence; at 10 µM; stronger effect = higher value.
Assay [12] is described as follows: viability of HCT116 without oncogenic beta-catenin – human colon tumor cells, pilot screen (AID 823;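 active = cell viability at or below a set limit in both duplicate runs, the limit being the all-compound median minus 4 SD, cut at about 23% in these data, passing the limit was not always enough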;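 also: 0% = wells killed by 20 µM Hyamine and 100% = untreated DMSO cell wells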). The conditions noted are these: HCT116 beta-catenin knockout viability, CellTiter-Glo, 60 h; at 10 µM; stronger effect = lower value.
A short description of assay [13]: viability of PTEN-null HCT116 cells – cell-based, HCT116 clonal line, CellTiter-Glo, pilot screen (AID 824).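 Also: 0% = 20 µM Hyamine control and 100% = vehicle cell control.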 Particulars: HCT116 PTEN-deleted viability, 60 h, at 10 µM, stronger effect = lower value.
A short description of assay [14]: RAM pathway blockade in budding yeast – dse1pr::URA3 reporter, 5-FOA selection, pilot screen (AID 869;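 active = inhibition over a set limit, the all-compound mean plus 3 SD, in both replicate runs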;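 also: 0% = DMSO wells with no growth and 100% = 10 µM 1-NA-PP1 with full growth; RAM network block rescues cells from 5-FOA so hits raise OD615 growth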). The conditions noted are these: S. cerevisiae dse1pr::URA3 5-FOA growth, OD615, 2 d; at 10 µM; stronger effect = higher value; strain carries analog-sensitive mutant Cbk1 kinase.
The nature of assay [15]: RAM signaling pathway blockade in yeast – S. cerevisiae, Pdr1DBD-CYC8 efflux-inhibited sensitized strain, primary screen (AID 1298;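 active = RAM network inhibition above 8.4% in each of two replicates, 3 SD over the compound average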;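 also: 0% = DMSO untreated cells without growth and 100% = 10 µM 1-NA-PP1 full growth; higher means more yeast growth rescued from 5-FOA killing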). The conditions noted are these: S. cerevisiae cbk1-as DSE1-URA3 strain, 5-FOA growth OD615, 2 d; at 50 µM; stronger effect = higher value.
Setting [16] is: H69AR cells + 2 uM doxorubicin, measured here: viability with 2 uM doxorubicin, stronger effect = lower value.
Where [17] appears, read: H69AR cells, compound alone cytotoxicity.

Molecules are shown by their SMILES. Records with an inconclusive call do not appear. Activity calls are given as the source filed them.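 The calls were made as follows, unless noted: active = viability at or below 27.92% in each of two runs, the all-compound median minus 4 SD; inconclusive = no clear call, values can overlap the other calls; inactive = the rest.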

Receptor tyrosine-protein kinase erbB-2 (Homo sapiens), sequence (P04626 whole entry, looked up): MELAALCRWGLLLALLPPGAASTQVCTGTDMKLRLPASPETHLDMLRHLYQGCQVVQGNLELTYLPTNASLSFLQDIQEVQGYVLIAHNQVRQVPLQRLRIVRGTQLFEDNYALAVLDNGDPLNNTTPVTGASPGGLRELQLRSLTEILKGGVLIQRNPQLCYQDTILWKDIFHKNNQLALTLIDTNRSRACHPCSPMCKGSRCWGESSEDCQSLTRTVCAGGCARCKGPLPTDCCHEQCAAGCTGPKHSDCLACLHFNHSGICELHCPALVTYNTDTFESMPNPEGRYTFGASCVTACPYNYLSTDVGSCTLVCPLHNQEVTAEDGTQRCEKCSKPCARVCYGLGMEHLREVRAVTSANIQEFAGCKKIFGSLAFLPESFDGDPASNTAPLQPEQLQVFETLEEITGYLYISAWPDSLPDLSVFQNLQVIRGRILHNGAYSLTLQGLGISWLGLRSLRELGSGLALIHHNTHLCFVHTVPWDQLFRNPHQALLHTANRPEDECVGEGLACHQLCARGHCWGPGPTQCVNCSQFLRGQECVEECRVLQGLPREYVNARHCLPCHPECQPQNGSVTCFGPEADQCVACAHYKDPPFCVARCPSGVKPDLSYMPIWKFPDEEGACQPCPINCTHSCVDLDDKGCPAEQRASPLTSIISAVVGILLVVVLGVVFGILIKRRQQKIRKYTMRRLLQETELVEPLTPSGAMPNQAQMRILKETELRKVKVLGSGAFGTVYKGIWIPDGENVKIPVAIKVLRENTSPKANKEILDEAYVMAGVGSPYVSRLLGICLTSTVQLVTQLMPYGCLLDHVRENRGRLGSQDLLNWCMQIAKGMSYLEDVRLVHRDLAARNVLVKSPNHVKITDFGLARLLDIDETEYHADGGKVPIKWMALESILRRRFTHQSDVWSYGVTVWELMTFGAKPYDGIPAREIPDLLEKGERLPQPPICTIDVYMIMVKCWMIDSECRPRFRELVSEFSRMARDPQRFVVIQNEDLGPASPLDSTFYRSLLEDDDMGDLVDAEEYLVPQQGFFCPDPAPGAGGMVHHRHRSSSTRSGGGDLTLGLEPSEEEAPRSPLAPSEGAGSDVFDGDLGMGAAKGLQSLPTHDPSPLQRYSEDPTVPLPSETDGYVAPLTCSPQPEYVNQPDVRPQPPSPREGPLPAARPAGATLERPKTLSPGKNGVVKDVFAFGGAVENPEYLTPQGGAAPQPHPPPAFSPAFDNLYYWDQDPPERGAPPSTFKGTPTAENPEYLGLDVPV

The term viability denotes a read-out of living cells in per cent, often relative to untreated cells. As usually defined, the inhibition is the change of the read-out against control, counted positive when it falls. For `COCCCNC(=O)CC1Oc2ccccc2NC1=O` (stereo not given), the viability in assay [1] is 86.5%; in assay [3], 86.5% (inactive); in [4] it was 111% (inactive); in [5] it was 83.3% (inactive); in [6] (setting [16]) it was 88.7%; in [6] (setting [17]), 83.3%. The viability is 97.6% (inactive) in [12] and 102% (inactive) in assay [13]. For the same compound, the Her2 level in assay [2] is 100% (inactive). For the same compound, in [6] (H69AR cells + 2 uM doxorubicin), the differential viability (reversal) is -5.41% (inactive). Also, the inhibition is -5.73% (inactive) in assay [7], -2.83% (inactive) in [8] and 1.65% (inactive) in [14]. The growth inhibition in assay [9] is -2.61% (inactive); in assay [10], -1.36% (inactive). The viability increase in assay [11] was 0.06% (inactive). Moreover, in [15], the RAM network inhibition is 2.25% (inactive).

For the compound `O=C(Cn1ncc2c(=O)oc3ccccc3c21)NCCCN1CCCC1=O`, the viability is 86.5% in assay [1]; 86.5% (inactive) in assay [3]; 93.1% (inactive) in [4]; 101% (inactive) in assay [5]; 84.4% in [6] (setting [16]); 101% in assay [6] (setting [17]). For the same compound, the viability in assay [12] is 101% (inactive); in assay [13], 113% (inactive). In addition, in assay [2], the Her2 level was 106% (inactive). For the same compound, the differential viability (reversal) in assay [6] (H69AR cells + 2 uM doxorubicin) is 16.6% (inactive). Moreover, the inhibition was 1.79% (inactive) in assay [7], -3% (inactive) in [8] and 1.86% (inactive) in assay [14]. Moreover, the growth inhibition in [9] is 1.48% (inactive); in [10] it was -6.73% (inactive). Besides, the viability increase in [11] is -0.08% (inactive). In addition, the RAM network inhibition in assay [15] is 3.58% (inactive).

As to `COc1ccc(C(=O)c2coc3ccc(O)c(CN4CCCCC4)c23)cc1`, the viability was 79.5% in assay [1]; 79.5% (inactive) in assay [3]; 66% (inactive) in [4]; 75.5% (inactive) in assay [5]; 75.7% in assay [6] (setting [16]); 75.5% in assay [6] (setting [17]). Also, the viability was 40.5% (inactive) in [12] and 53.3% (inactive) in assay [13]. In assay [2], the Her2 level is 106% (inactive). Further, the differential viability (reversal) in [6] (H69AR cells + 2 uM doxorubicin) is -0.2% (inactive). For the same compound, the inhibition in assay [7] was -3.07% (inactive); in assay [8], 5.33% (inactive); in [14] it was 0.725% (inactive). Besides, the growth inhibition was -3.45% (inactive) in assay [9] and -4.88% (inactive) in assay [10]. For the same compound, the viability increase in assay [11] was -4.51% (inactive). Also, the RAM network inhibition in assay [15] is 6.6% (inactive).

On to `COc1ccc(-c2cnc(SCC(=O)Nc3ccc4c(c3)OCO4)n2Cc2ccco2)cc1`, for which the viability in [1] was 102%; in [3] it was 102% (inactive); in assay [4] it was 76.9% (inactive); in assay [5], 83.4% (inactive); in assay [6] (setting [16]) it was 93.1%; in assay [6] (setting [17]) it was 83.4%. For the same compound, the viability in [12] and in [13] was 67.4% (inactive) throughout. The Her2 level in [2] was 70.5% (inactive). In addition, in [6] (H69AR cells + 2 uM doxorubicin), the differential viability (reversal) is -9.64% (inactive). Moreover, the inhibition in assay [7] was 0.39% (inactive); in [8], -6.03% (inactive); in [14] it was 1.66% (inactive). In addition, the values for the growth inhibition in assay [9] and in assay [10] were 1.77% (inactive) and 10.1% (inactive), respectively. Also, the viability increase in assay [11] was -3.05% (inactive). For the same compound, the RAM network inhibition in assay [15] is 0.61% (inactive).

`CCOC(=O)C(C)(C)Sc1nc2c(cnn2-c2ccc(Cl)cc2)c(=O)[nH]1`: the viability is 76% in assay [1]; 76% (inactive) in [3]; 64.4% (inactive) in [4]; 81.9% (inactive) in assay [5]; 85.4% in assay [6] (setting [16]); 81.9% in assay [6] (setting [17]). Also, the viability in [12] was 91.9% (inactive); in [13] it was 78.2% (inactive). Also, the Her2 level in assay [2] was 91% (inactive). Also, the differential viability (reversal) in assay [6] (H69AR cells + 2 uM doxorubicin) was -3.56% (inactive). The inhibition in assay [7] is -2.05% (inactive); in assay [8], 2.5% (inactive); in assay [14], 1.89% (inactive). Further, the growth inhibition in assay [9] is -5.47% (inactive); in [10], -0.62% (inactive). Also, the viability increase in [11] was -2.17% (inactive). For the same compound, the RAM network inhibition in [15] was 6.14% (inactive).
